This is an account of results in PubChem BioAssay (NCI).

Some test systems named below: NCI-H23 lung; NCI-H226 lung; NCI-H322M lung; HOP-62 NSCLC; HOP-92 NSCLC; NCI-H522 lung; A549/ATCC NSCLC; 786-0 renal; COLO 205 colon; DU-145 prostate; K-562 leukemia; MALME-3M melanoma; MDA-MB-231 breast; RXF 393 renal; SF-268 CNS; SF-295 CNS; SF-539 CNS; UACC-257 melanoma; M14 melanoma; NCI-H460 lung.
Common to all, as to assay: NCI-60 one-dose screen, 48 h (100 = growth as untreated, 0 = no growth, -100 = all killed)
What all share (details): 10 µM unless noted

The panel holds about 83,000 compounds, 20% with a hit somewhere; the sample as a whole holds those more often.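 In brief: 96-well plates, 48 h treatment, single concentration, percent growth endpoint.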 A number with no mark means an inactive call. Activity calls are given as the source filed them. The calls were made as follows: active = growth percent below 10; inactive = the rest.

For `C=C(C)[C@@H]1CC[C@]2(C(=O)N3CCNCC3)CC[C@]3(C)[C@H](CC[C@@H]4[C@@](C)(CCC(=O)N5CCNCC5)[C@H](C(=C)C)CC[C@]43C)[C@@H]12`, the growth with NCI-H23 lung was 93.2%; in the experiment on NCI-H226 lung, 92.7%; in the experiment with NCI-H322M lung, 102%; in the experiment with HOP-62 NSCLC it was 92.9%; in the experiment on HOP-92 NSCLC, 95.5%; with NCI-H522 lung, 71.4%. The growth in the experiment with A549/ATCC NSCLC is 75.2%; with 786-0 renal, 80.2%; in the experiment with COLO 205 colon, 77.9%; in the experiment with DU-145 prostate, 79.1%; in the experiment on K-562 leukemia, 3.02% (active); in the experiment on MALME-3M melanoma it was 98.9%. Moreover, the growth in the experiment with MDA-MB-231 breast was 71.2%; with RXF 393 renal, 82.2%; in the experiment with SF-268 CNS, 98.4%; with SF-295 CNS it was 101%; in the experiment on SF-539 CNS, 79.4%; with UACC-257 melanoma it was 95.5%. In the experiment on M14 melanoma, the growth is 85.8%.

Consider `O=C(C1=Cc2cc3ccccc3n2Cc2cnnn21)c1ccc(F)cc1`, for which the growth with NCI-H23 lung was 98.9%; in the experiment on NCI-H226 lung, 98.8%; in the experiment on NCI-H322M lung, 99.1%; in the experiment with HOP-62 NSCLC it was 109%; with HOP-92 NSCLC, 102%; with NCI-H522 lung, 91.3%. Further, the growth with A549/ATCC NSCLC was 96.3%; in the experiment on 786-0 renal, 99.1%; with COLO 205 colon, 117%; in the experiment on DU-145 prostate it was 97.7%; in the experiment with K-562 leukemia, 87.4%; in the experiment with MALME-3M melanoma, 101%. The growth is 105% with MDA-MB-231 breast; 103% in the experiment with RXF 393 renal; 100% with SF-268 CNS; 97.8% with SF-295 CNS; 101% with SF-539 CNS; 107% with UACC-257 melanoma. The growth in the experiment with M14 melanoma is 107%.

Consider `NCCCNc1nc2ccccc2c2c(=O)c3cc(Cl)ccc3sc12`, for which the growth in the experiment with NCI-H23 lung was 45.7%; with NCI-H226 lung, 93.1%; in the experiment with NCI-H322M lung, 39.5%; with HOP-62 NSCLC, -82.9% (active); in the experiment on NCI-H460 lung, -83.8% (active); in the experiment on HOP-92 NSCLC, -7.36% (active). Also, the growth in the experiment with A549/ATCC NSCLC was -18.4% (active); in the experiment with 786-0 renal, 2.76% (active); in the experiment on COLO 205 colon it was -83.6% (active); in the experiment on DU-145 prostate, -76.9% (active); in the experiment on K-562 leukemia, -70.1% (active); with MALME-3M melanoma, -38.3% (active). The growth is -82.9% (active) in the experiment with MDA-MB-231 breast; 47.1% in the experiment with RXF 393 renal; 37.7% in the experiment on SF-268 CNS; 4.81% (active) with SF-295 CNS; 55.7% in the experiment with SF-539 CNS; 74.9% in the experiment on UACC-257 melanoma. The growth in the experiment on M14 melanoma was -48.2% (active).

For `COc1ccc(Nc2ncc(C#N)c(NCCCNC(=O)C3CCC3)n2)cc1`, the growth is 67.6% in the experiment with NCI-H23 lung; 49% in the experiment on NCI-H226 lung; 80.8% in the experiment with NCI-H322M lung; 31.4% in the experiment with HOP-62 NSCLC; 64.3% in the experiment with HOP-92 NSCLC; 85.1% with NCI-H522 lung. Besides, the growth in the experiment with A549/ATCC NSCLC is 61.2%; in the experiment on 786-0 renal it was 50.4%; with COLO 205 colon, 33.3%; in the experiment with DU-145 prostate it was 60.7%; with K-562 leukemia, 50.4%; in the experiment on MALME-3M melanoma, 78.8%. Moreover, the growth in the experiment with MDA-MB-231 breast is 56.5%; in the experiment on RXF 393 renal, -4.62% (active); with SF-268 CNS, 30.7%; in the experiment on SF-295 CNS, 76.8%; with SF-539 CNS it was 28.5%; in the experiment with UACC-257 melanoma it was 113%. The growth with M14 melanoma was 70.9%.

For the compound `CCn1cc(C(=O)N/N=C/c2cccc(F)c2)c(=O)c2cc(F)c(N3CCNC(C)C3)c(F)c21` (stereo not drawn), the growth in the experiment on NCI-H23 lung was 76.2%; with NCI-H226 lung, 97.1%; with NCI-H322M lung, 83.4%; in the experiment with HOP-62 NSCLC, 86.5%; in the experiment on HOP-92 NSCLC it was 51.2%; with NCI-H522 lung it was -29.8% (active). Further, the growth in the experiment on A549/ATCC NSCLC is -66.6% (active); in the experiment on 786-0 renal, -39.7% (active); in the experiment with COLO 205 colon, 17.5%; in the experiment on DU-145 prostate it was -87.5% (active); in the experiment with K-562 leukemia, -52.1% (active); in the experiment on MALME-3M melanoma, -67.4% (active). The growth in the experiment on MDA-MB-231 breast is -49.6% (active); in the experiment with RXF 393 renal it was -21.6% (active); in the experiment on SF-268 CNS it was 39.4%; in the experiment on SF-295 CNS, 75.7%; in the experiment with SF-539 CNS, -4.61% (active); with UACC-257 melanoma, 89%. Moreover, the growth with M14 melanoma was -7.07% (active).

As for `CCN1C(=O)N(CC)C2C1NN=c1s/c(=C\c3ccc(OC)cc3)c(=O)n12` (stereo not drawn), the growth with NCI-H23 lung is 32.2%; in the experiment on NCI-H226 lung, 60.5%; with NCI-H322M lung, 45.9%; in the experiment with HOP-62 NSCLC it was 37.1%; in the experiment on HOP-92 NSCLC, 33%; with NCI-H522 lung, -9.26% (active). In addition, the growth in the experiment on A549/ATCC NSCLC was 10%; in the experiment with 786-0 renal, 20.8%; in the experiment with COLO 205 colon, -7.08% (active); with DU-145 prostate, 6.18% (active); with K-562 leukemia, 8.38% (active); in the experiment on MALME-3M melanoma, 40.2%. Besides, the growth with MDA-MB-231 breast was 16.3%; with RXF 393 renal it was 33.9%; in the experiment with SF-268 CNS it was 49.4%; in the experiment on SF-295 CNS it was 13.2%; in the experiment with SF-539 CNS, -21.4% (active); in the experiment on UACC-257 melanoma, 56.3%. Also, the growth in the experiment with M14 melanoma is 6.11% (active).

Regarding `CCN(CC)CCN1C(=O)c2c(c3c4ccccc4[nH]c3c3ccc4ccccc4c23)C1=O`, the growth in the experiment with NCI-H23 lung is -67.8% (active); in the experiment with NCI-H226 lung it was 87.5%; in the experiment with NCI-H322M lung it was 87%; in the experiment with HOP-62 NSCLC, 55.3%; in the experiment on NCI-H460 lung, 16.3%; in the experiment on HOP-92 NSCLC it was 66.2%. The growth was -60.9% (active) with A549/ATCC NSCLC; -96.7% (active) in the experiment with 786-0 renal; 78.7% with COLO 205 colon; -92.3% (active) in the experiment with DU-145 prostate; -33% (active) in the experiment with K-562 leukemia; -85.7% (active) with MALME-3M melanoma. For the same compound, the growth in the experiment with MDA-MB-231 breast was -78.9% (active); in the experiment with RXF 393 renal it was 47.1%; with SF-268 CNS, -45% (active); with SF-295 CNS, 48.3%; in the experiment with SF-539 CNS, -85.7% (active); in the experiment on UACC-257 melanoma it was 105%. Besides, the growth in the experiment on M14 melanoma was -85% (active).
